These results are taken from PubChem BioAssay (Tox21).

Records with an inconclusive call do not appear. Values without a mark were called inactive. The source made the active and inactive calls. Calls follow the shape of the dose curve; as a rule, active = well fitted inhibition curve with a large enough effect in the repeat runs; inconclusive = weak or mixed curves; inactive = no such curve, though single readings can be large or run the other way.
% is scaled to controls: 0 for no effect and ±100 for the full control effect; potency is read from the fitted curve at half-maximal effect.

The target in this assay is Aromatase (Homo sapiens) (UniProt P11511). The assay is described as follows: qHTS assay to identify aromatase inhibitors (AID 743083). Also: nearly all actives have a fitted effect of over 55% in size. Conditions: MCF-7 aro ERE, testosterone-driven ERE luciferase, 24 h; series mostly up to 70.3 µM; activity, negative = inhibition: at the top concentration. A general note: Quantitative high-throughput screening tests each substance at several concentrations.
Chain of Aromatase (Homo sapiens) (P11511 whole entry, looked up): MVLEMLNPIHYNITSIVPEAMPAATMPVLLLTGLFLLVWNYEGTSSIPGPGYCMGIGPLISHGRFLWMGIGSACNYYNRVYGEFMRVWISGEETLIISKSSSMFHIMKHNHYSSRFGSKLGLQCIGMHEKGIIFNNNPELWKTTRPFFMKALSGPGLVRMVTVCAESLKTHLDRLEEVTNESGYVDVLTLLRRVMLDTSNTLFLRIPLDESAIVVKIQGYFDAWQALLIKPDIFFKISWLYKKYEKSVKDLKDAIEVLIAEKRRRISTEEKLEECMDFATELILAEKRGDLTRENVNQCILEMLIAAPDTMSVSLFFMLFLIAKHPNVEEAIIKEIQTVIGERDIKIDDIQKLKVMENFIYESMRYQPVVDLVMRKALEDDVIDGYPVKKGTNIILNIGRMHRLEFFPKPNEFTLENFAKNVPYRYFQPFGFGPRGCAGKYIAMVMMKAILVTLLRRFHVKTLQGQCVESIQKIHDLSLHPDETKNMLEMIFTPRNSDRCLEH
As to `O=C1C=CC(=O)N1c1ccccc1`, the Potency was 10.9 µM (active). The same measure, in the same setting: then `O=C(Nc1ccc(Cl)cc1)Nc1ccc(Cl)c(C(F)(F)F)c1`, with 10.6 µM (active); and `CCN(CC)CCOc1ccc(C(O)(Cc2ccc(Cl)cc2)c2ccc(C)cc2)cc1` (stereo not drawn), with 29.8 µM (active); and `CCC(C)c1cc([N+](=O)[O-])cc([N+](=O)[O-])c1OC(=O)OC(C)C` (stereo not drawn), with 61.1 µM (active). Take `CCCCCCC(C)Nc1ccc(Nc2ccccc2)cc1` (stereo not drawn): the “activity, negative = inhibition” value is -29.8%.

As to `CCCOc1sc(C(=O)N2CCC(c3cc(CN)ccc3F)CC2)c(C)c1Br`, the Potency was 25 µM (active).

For the compound `Oc1ccc(-c2ccc(O)cc2)cc1`, the “activity, negative = inhibition” value was 140% [at 95 µM]. With `CC(=O)OC(OC(C)=O)c1ccc([N+](=O)[O-])o1`, the Potency is 17.5 µM (active).

As to `CC(C(O)c1ccccc1)N(C)CCOC(c1ccccc1)c1ccccc1` (stereo not drawn), the Potency is 29.8 µM (active).

Consider `CSc1ccc2c(c1)N(CCC1CCCCN1C)c1ccccc1S2` (stereo not drawn), for which the Potency was 27.2 µM (active). With `COc1cc(C(=O)NS(=O)(=O)c2ccccc2C)ccc1Cc1cn(C)c2ccc(NC(=O)OC3CCCC3)cc12`, the “activity, negative = inhibition” value is 10.1%. As to `C=C1C(C)(C)[C@@]2(Cl)C(Cl)[C@]1(Cl)C(Cl)(Cl)C2(Cl)Cl` (stereo partly drawn), the Potency is 60 µM (active). As for `Cc1cc2c(C(C)C)c(O)c(O)c(C=O)c2c(O)c1-c1c(C)cc2c(C(C)C)c(O)c(O)c(C=O)c2c1O`, the Potency is 21.1 µM (active).
